According to PubChem BioAssay AID2391 (Southern Research Specialized Biocontainment Screening …, 2010):
In all, about 310,000 compounds went through this assay and about 410 (0.13%) were called active. Inconclusive results (about 2%) are left out. How the calls were made is not given here. The list is a sample of the results. Potency and affinity values are given separately.

Test: inhibition of RSV-induced cytopathic effect – HEp-2 cells, primary 10 µM value included (AID 2391)
Details: at 10 µM, active compounds read high

CPE inhibition, inactive:
CCOC(=O)N1CCc2c(sc3c2c(=O)n(-c2ccc(CC)cc2)c(=O)n3CC(=O)NCC2CCCO2)C1 (centres undefined) -1.83%
O=C(CNc1cccc2ccccc12)N/N=C/c1ccc([N+](=O)[O-])cc1 0.72%
COc1cc([N+](=O)[O-])cc(/C=N/NC(=O)C(C)Nc2cccc3ccccc23)c1O (centres undefined) 7.79%
Cc1cccnc1NC(=S)Nc1ccc(F)cc1F 1.49%
COC(=O)[C@@H]1[C@@H](C)N(Cc2ccccc2)C(=O)N[C@H]1c1cccc(C(F)(F)F)c1 3.75%
Cc1cc2nc3n(c2cc1C)CCCN3 5.29%
O=C(Nc1sc(-c2ccccc2)cc1C(=O)O)c1ccccc1 7.6%
CCOC(=O)c1cc(-c2ccccc2)sc1NC(=O)C(C)(C)C 0.09%
COc1ccc(-c2cc(-c3ccc(C)cc3)nc(SCc3nnc(-c4ccccc4)o3)c2C#N)cc1OC 2.51%
Cc1ccc(OCCOC(=O)c2cccc(S(=O)(=O)N3CC(C)OC(C)C3)c2)cc1 (centres undefined) 3.28%
COc1ccc(-n2c(C)cc(/C=C3\C(=N)N4N=C(CC(=O)N5CCOCC5)SC4=NC3=O)c2C)cc1 3.44%
Cc1cc(/C=C2/C(=N)N3C(=NC2=O)SN=C3S(C)(=O)=O)c(C)n1-c1ccc(F)cc1 7.04%
COc1ccc(/C=C2\C(=N)N3N=C(CC(=O)N4CCOCC4)SC3=NC2=O)cc1 -0.02%
COc1cccc(-n2c(C)cc(/C=C3/C(=N)N4C(=NC3=O)SN=C4S(C)(=O)=O)c2C)c1 16.5%
COc1ccc(OC)c(-n2c(C)cc(/C=C3\C(=N)N4N=C(CC(=O)N5CCOCC5)SC4=NC3=O)c2C)c1 17%
Cc1cc(/C=C2\C(=N)N3N=C(CC(=O)N4CCOCC4)SC3=NC2=O)c(C)n1-c1ccccc1 7.24%
CCC1=NN2C(=N)/C(=C\c3cccn3-c3ccc(OC)cc3)C(=O)N=C2S1 5.71%
O=C(N/N=C/c1ccc(Cl)cc1)C(=O)N1CCCCCC1 -0.12%
O=C(NCc1ccco1)/C(=C\c1cccs1)NC(=O)c1ccco1 -0.55%
Nc1nc(N2CCCCC2)nc(N2CCCCC2)n1 0.85%
NS(=O)(=O)c1ccc(CNS(=O)(=O)c2ccc3c(c2)OCCO3)cc1 2.01%
Cc1cc(=O)oc2cc(NC(=O)c3cccc(F)c3)ccc12 4.53%
Clc1ccc(-n2c(SCc3nc4ccccc4[nH]3)nnc2-c2ccncc2)cc1 0.34%
CC(=O)NC(c1ccc(F)cc1)c1cccnc1 (centres undefined) 1.45%
CCc1nc(SCC(=O)c2cccc([N+](=O)[O-])c2)n[nH]1 1.44%
COC(=O)C1=C(C)N(Cc2ccccc2)C(=S)N[C@H]1c1ccccc1 14.1%
CC(=O)C1=C(C)N(Cc2ccccc2)C(=O)N[C@H]1c1cccc(C(F)(F)F)c1 4.45%
CCN1C(=O)N[C@H](c2ccc(Br)cc2)C(C(=O)OC)=C1C 0.05%
CCN1C(=O)N[C@@H](c2ccc(Br)cc2)C(C(=O)OC)=C1C 5.67%
COC(=O)C1=C(C)N(Cc2ccccc2)C(=O)N[C@H]1c1cccc(F)c1 3.4%
CC(=O)C1=C(C)N(Cc2ccccc2)C(=O)N[C@@H]1c1cccc(C(F)(F)F)c1 0.41%
O=C(CSc1nccc(=O)[nH]1)c1ccccc1Br 2.89%
COc1ccc(C)cc1NC(=O)CSc1nnnn1C1CCCC1 2.31%
Cc1cc(=O)[nH]c(NCc2ccc(Cl)cc2)n1 0.3%
Cc1ccsc1C(=O)NNC(=O)C1C2C=CC(C2)C1C(=O)O (centres undefined) 0.87%
COc1ccc(OCc2nnc(SCC(=O)Nc3cccc(Cl)c3)o2)cc1 2.31%
CCn1c(SC)nnc1-c1nnc(SC)n1CC 3.28%
CSc1nnc(-c2sc3cc(Cl)ccc3c2Cl)n1C 14%
O=C(Cn1nc(-c2ccccc2)c2ccccc2c1=O)Nc1ccc(F)cc1 2.89%
COc1ccc(CNC(=O)c2coc(=O)c3ccccc23)cc1 5.17%
COc1ccc(CNC(=O)c2coc(=O)c3ccccc23)c(OC)c1 -0.36%
C#CCn1c(S(=O)(=O)Cc2ccc(OC)cc2)nc(-c2ccccc2)c1-c1ccccc1 3.68%
C#CCn1c(S(=O)(=O)Cc2ccccc2Cl)nc(-c2ccccc2)c1-c1ccccc1 -0.31%
Cc1cc([N+](=O)[O-])nn1CCCC(=O)O 5.17%
CN(NC(=O)c1cccc(Cl)c1)c1nc(-c2ccccc2)nnc1C(F)(F)F 3.22%
CCN(CC(=O)Nc1cc(Cl)ccc1C)C(=O)CCOc1ccc(C)cc1 0.1%
CCN(CC(=O)Nc1cc(Cl)ccc1C)C(=O)CSCc1c(C)noc1C 16.3%
COc1ccc(C(=O)NCC(=O)N/N=C/c2c(C)[nH]c3ccccc23)cc1 6.54%
COc1cc(C(=O)NCC(=O)N/N=C/c2c(C)[nH]c3ccccc23)cc(OC)c1OC 3.1%
CC(=O)c1ccc(N2CCN(C(=O)c3nn(Cc4ccccc4)c(=O)c4ccccc34)CC2)cc1 5.5%
COc1ccc(NC(=O)Cn2nnc(-c3ccccc3NC(=O)c3ccco3)n2)cc1 0.17%
COc1ccccc1NC(=O)c1sc2ncn(Cc3cccc4ccccc34)c(=O)c2c1C 2.87%
COc1ccccc1N(CC(=O)Nc1ccc(F)c(F)c1)S(C)(=O)=O 0.09%
Nc1ccn([C@@H]2O[C@H](CO)[C@@H](O)[C@@H]2O)c(=O)n1 -0.64%
O=c1ccn([C@@H]2O[C@H](CO)[C@@H](O)[C@H]2O)c(=O)[nH]1 -0.56%
O=c1[nH]c(=O)n(C2OC(CO)C(O)C2O)cc1Br (centres undefined) -0.14%
Nc1ccn([C@@H]2O[C@H](CO)[C@@H](O)C2O)c(=O)n1 (some centres undefined) -2.12%
CCOc1ccccc1Nc1cc(C)nc2nnnn12 -1.74%
Cc1ccc(S(=O)(=O)[N-]c2nc3ccccc3nc2-n2cc[n+](CCC(C)C)c2)cc1 0.13%
COc1cc(NC(=S)N2CCN(Cc3ccccc3)CC2)cc(OC)c1 4.9%
Cc1cc(/C=C2/NC(=O)NC2=O)c(C)n1-c1ccncc1 19.7%
Cc1cc(/C=C2/C(=O)NN(c3ccccc3)C2=O)c(C)n1-c1cccc(O)c1 1.07%
Cc1cc(/C=C2/NC(=O)NC2=O)c(C)n1C 3.8%
Cc1cc(/C=C2/NC(=O)NC2=O)c(C)n1-c1ccccn1 2.98%
Cc1cccc(-n2c(C)cc(/C=C3\NC(=O)NC3=O)c2C)c1 5.86%
Cc1cc(/C=C2\C(=O)NN(c3ccccc3)C2=O)c(C)n1-c1ccccc1O -1.31%
O=C(NNC1=NS(=O)(=O)c2ccccc21)c1ccccc1Cl 1.71%
CC(CC(=O)NC1CCCCC1)S(=O)(=O)c1ccc2c(c1)CCN2C(=O)C1CC1 (centres undefined) 0.99%
CCC(=O)Nc1ccc(C(=O)CSc2nnc(-c3cccnc3)o2)cc1 -0.13%
COc1cc([N+](=O)[O-])ccc1NC(=O)CSc1ccccn1 4.53%
O=C(Nc1ccc(O)c2c(=O)cc(-c3ccccc3Cl)oc12)c1cccc(Cl)c1 -0.66%
CSc1cc(-c2ccc(Cl)cc2)c(C(=O)NN)s1 0.87%
COC(=O)c1nc(N)sc1C 1.76%
COc1ccc(S(=O)(=O)N2CC(C(=O)O)Oc3ccc(CC(=O)O)cc32)cc1 (centres undefined) 1.19%
O=C(Nc1ccc(N2CCOCC2)c(Cl)c1)c1cccnc1 4.29%
O=C(Nc1ccc(N2CCCC2)c(Cl)c1)c1cccnc1 5.52%
O=C(CSc1nnc2ccccn12)NC(=O)NC1CCCC1 0.11%
COc1cccc(OC)c1C(=O)Nc1ccc(C)cc1C(=O)c1ccccc1 6.46%
Cc1nc(CCNS(=O)(=O)c2cccnc2)cs1 -0.89%
COc1ccc(NC(=O)c2cn(-c3ccccc3)nc2-c2cc3ccccc3o2)cc1 14.1%
O=C(Nc1ccc([N+](=O)[O-])cc1)c1cn(-c2ccccc2)nc1-c1cc2ccccc2o1 0.46%
COc1cc(C=O)ccc1OCc1cccc(Br)c1 1.17%
CC(=O)Nc1cccc(NC(=O)c2cccc(S(=O)(=O)N3CCN(Cc4ccccc4)CC3)c2)c1 1.07%
O=C(Nc1ccc2c(c1)OCO2)[C@@H]1[C@@H]2C(=O)N(C3CCCCC3)C(=O)[C@@H]2C2c3ccccc3C=CN21 (some centres undefined) 2.62%
COc1ccc(C(C[N+](=O)[O-])c2c(C)cc3ccccn23)c(OC)c1 (centres undefined) 3.91%
COc1ccc(C(C[N+](=O)[O-])c2c(-c3ccccc3)cc3ccccn23)cc1 (centres undefined) 7.08%
COC(=O)CSc1nc2ccc(NC(=O)CSc3nnnn3Cc3ccccc3)cc2s1 1.43%
COc1ccccc1OCCOCCOc1c(C)cc(C)cc1Br 1.97%
COc1ccccc1CNC(=O)c1oc2ccccc2c1C 1.89%
CCOc1ccccc1CNC(=O)c1cn(C)c(=O)c2c1c1ccccc1n2C 6.47%
CCOc1ccccc1CNC(=O)Cn1c(=O)oc2ccccc21 -0.15%
CCOc1ccccc1CNC(=O)c1c([N+](=O)[O-])c(C)nn1C 0.22%
CCOc1ccccc1CNC(=O)c1cc2occc2n1C 2.63%
COc1ccccc1CNC(=O)c1cc2c(=O)[nH]c3ccccc3c2n1C 16.5%
